Bioassay records deposited in PubChem BioAssay by National Center for Advancing Translational Sciences (NCATS).
IMPase Li cell = cell-permeable IMPase inhibitors with lithium potentiation; AID 1457; CHO-M1 cells, IP1 TR-FRET (IP-One), carbachol + lithium; 210,000 tested, 0.35% active; Potency, µM (titrated, usually from 59.4 µM), for the others: at the top dose activity, negative = IMPase inhibition, most hits filed as inhibitors; active means well fitted curve in the direction sought with a large enough effect; inconclusive means small, poorly fitted or top-dose-only effect, or another doubt; inactive means no such curve, though single readings can be large; an effect the other way counts as inactive or inconclusive;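 further: IP1 builds up when IMPase is blocked and the TR-FRET signal falls; potency means the concentration at half of the fitted maximal effect; plate controls were basal vehicle for no effect and high inhibitor control for full effect; nearly all actives have a fitted effect of over 50% in size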
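CHO cells stably expressing M1 receptor (2000/well, cultured 16–30 h) treated 30 min at 37C with compound plus low lithium. Cytosolic IP1 by TR-FRET (665/620 ratio and 620 channel) after 10 min lysis; AC50 by Hill fit.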
NPSR antag = neuropeptide S receptor (human) antagonism, cAMP | Q6W5P4 | CHO-NPSR cells, cAMP TR-FRET, antagonist mode | Potency, µM (titrated, usually from 38.3 µM), for inactives: at the highest dose activity change, negative = inhibition, hits mostly inhibitors | 220,000 tested, 1% active | AID 1461; active means well fitted curve in the direction sought with a large enough effect; inconclusive means small, poorly fitted or top-dose-only effect, or another doubt; inactive means no such curve, though single readings can be large; an effect the other way counts as inactive or inconclusive; further: potency means the concentration at half of the fitted maximal effect; nearly all actives have a fitted effect of over 50% in size
ALDH1A1 block = blocks purified human ALDH1A1 activity; P00352; Purified ALDH1A1, NADH fluorescence, propionaldehyde substrate; Potency, µM (top dose mostly 75.3 µM), inactives show at the highest dose activity, negative = inhibition, most hits filed as inhibitors; 220,000 tested, 7.3% active;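 further: potency means the concentration at half of the fitted maximal effect; plate controls were no enzyme wells and a reference inhibitor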
Target sequence (P00352 whole entry, looked up): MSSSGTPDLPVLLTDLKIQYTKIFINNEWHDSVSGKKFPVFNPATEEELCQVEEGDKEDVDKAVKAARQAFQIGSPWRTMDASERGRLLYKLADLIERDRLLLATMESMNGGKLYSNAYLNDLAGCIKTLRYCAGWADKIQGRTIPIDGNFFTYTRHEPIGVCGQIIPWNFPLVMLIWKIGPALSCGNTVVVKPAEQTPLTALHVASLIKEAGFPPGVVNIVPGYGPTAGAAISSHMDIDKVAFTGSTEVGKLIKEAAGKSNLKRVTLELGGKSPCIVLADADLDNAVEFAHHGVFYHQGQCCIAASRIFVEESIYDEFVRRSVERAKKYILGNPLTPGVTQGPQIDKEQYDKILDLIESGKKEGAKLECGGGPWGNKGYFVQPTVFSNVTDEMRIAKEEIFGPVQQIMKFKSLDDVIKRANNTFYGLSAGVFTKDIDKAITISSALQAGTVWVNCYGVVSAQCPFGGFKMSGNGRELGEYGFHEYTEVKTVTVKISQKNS
HPGD inh = inhibitors of human 15-hydroxyprostaglandin dehydrogenase (HPGD). P15428. purified HPGD, NADH fluorescence kinetic, PGE2 substrate. Potency, µM, inactives show at the highest dose activity change, negative = inhibition, actives largely listed as inhibitors. 150,000 tested, 4.3% active. AID 894; further: potency means the concentration at half of the fitted maximal effect
Target sequence (P15428 whole entry, looked up): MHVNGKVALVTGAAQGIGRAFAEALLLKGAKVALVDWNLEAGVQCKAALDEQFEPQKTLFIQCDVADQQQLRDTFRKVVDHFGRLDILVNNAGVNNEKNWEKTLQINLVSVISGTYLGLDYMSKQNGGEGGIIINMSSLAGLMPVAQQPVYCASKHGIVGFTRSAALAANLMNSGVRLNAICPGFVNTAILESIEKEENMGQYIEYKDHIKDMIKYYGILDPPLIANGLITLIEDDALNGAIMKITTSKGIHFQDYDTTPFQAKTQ
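NADH formation kinetics: reaction with 30 uM PGE2 and 1 mM NAD+ (final), 20 nM enzyme, Tris-HCl pH 8 with Tween 20, after 15 min compound preincubation at room temperature. Fluorescence change, last versus first of five reads.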
PNC assembly inh = inhibitors of perinucleolar compartment assembly; PC3M PTB-GFP, PNC prevalence imaging, 16 h; hits give low values; activity change (PNC), negative = inhibition, % at 10 µM; 140,000 tested, 3.1% active; AID 2417;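 active means readout at or below -70, meaning at least 70% loss of cells showing the perinucleolar compartment, a nuclear body marking cancer cells; inconclusive means readout between -30 and a set limit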;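 further: plate controls were DMSO wells for no effect and camptothecin positive control wells for full effect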
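Read-out is percentage of cells bearing a perinucleolar compartment, from automated 20x imaging of fixed, Hoechst-stained PC3M PTB-GFP cells. Cells were seeded 4 h, then exposed 16 h to compound (23 nl of library stock) in duplicate plates.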
IMPase cell inh = IMPase inhibition in cells. P97697. CHO-M1 cells, IP1 accumulation, HTRF TR-FRET ratio. inhibition (IP1 accumulation), % at 46.1 µM. 120,000 tested, under 10 active; active means well fitted curve in the direction sought with a large enough effect in the signal ratio, not every such curve was filed as active; inconclusive means small, poorly fitted or top-dose-only effect, or a change in a side signal; inactive means no such curve, though single readings can be large or run the other way; the % refers to the signal ratio;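 further: cells stimulated with carbachol in lithium chloride buffer; plate controls were DMSO basal wells for no effect and reference inhibitor wells for full effect; higher means more IMPase inhibition seen as more IP1 and lower FRET ratio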
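In this qHTS, compounds (final up to 46 uM) act on CHO-M1 cells that are then activated through the M1 receptor with carbachol, in pH 7.4 buffer containing 50 mM LiCl, for 30 min. IP1 accumulation is quantified by the IP-One immunoassay.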
An asterisk follows results filed as active; ? = inconclusive; . = no result given; [ ] = remark or other dose. An excerpt weighted towards active compounds, which were near 11% of everything screened. Unless noted, the call rests on the fitted dose curve; in most records, active means well fitted inhibition curve with a large enough effect (not every such curve was filed as active); inconclusive means small, poorly fitted or top-dose-only effect, or another doubt; inactive means no such curve, though single readings can be large or run the other way. Unless noted, on the % scale 0 is the no-effect control and ±100 the full control effect.

SMILES | IMPase Li cell | NPSR antag | ALDH1A1 block | HPGD inh | PNC assembly inh | IMPase cell inh
O=C(Nc1cc(S(=O)(=O)N2CCOCC2)ccc1N1CCOCC1)c1cc2c(s1)CCC2 | . | -27% | . | . | . | .
Cc1c(C(=O)O)cccc1[N+](=O)[O-] | -5% | . | 9% | 0% | . | .
CCOC(=O)CSC1=C(C#N)C(=O)NC(c2ccc(OC)cc2)S1 (stereo not drawn) | -9%[38.3 µM] | -7%[46.1 µM] | 20µM* | -16% | 11 | 7
O=C(CSc1ncn(-c2ccccc2)n1)Nc1ccc(Br)cn1 | 22%[38.3 µM] | -12%[46.1 µM] | ? | 28µM* | -11 | 8
Cc1cc(Br)ccc1NC(=O)C(C)c1ccc([N+](=O)[O-])cc1 (stereo not drawn) | 7% | -20% | 1% | -14% | 31 | .
Cc1c(Br)c([N+](=O)[O-])nn1CC(=O)Nc1ccc(Cc2ccncc2)cc1 | 24% | -28% | ? | -18% | -93* | .
Cc1cc(C)n2c(SCC(=O)Nc3c(C)n(C)n(-c4ccccc4)c3=O)nnc2n1 | 12%[38.3 µM] | -7%[46.1 µM] | 15% | -8% | ? | 4
COc1cccc(CSc2nnc(CSc3nc4nc(C)cc(C)n4n3)s2)c1 | 50%[38.3 µM] | -11%[46.1 µM] | ? | 16µM* | -28 | 7
O=C(Nc1nc2c(s1)COc1ccccc1-2)c1cccs1 | -7%[38.3 µM] | -13%[46.1 µM] | ? | -15% | 3 | -9
O=C1C2CC=CCC2C(=O)N1Cc1ccccc1 (stereo not drawn) | 9% | 7%[46.1 µM] | ? | -5% | ? | 7
COc1ccc(N2C(=O)C(Cl)=C(N(CCO)Cc3ccccc3)C2=O)cc1 | -8%[38.3 µM] | -14%[46.1 µM] | -8% | -7% | -125* | 2
O=C1CSC(=S)N1CC1CCCO1 (stereo not drawn) | 1%[38.3 µM] | -5%[46.1 µM] | ? | -2% | 22 | 1
CCC(=O)Nc1sc(C(=O)OC)c(C)c1C(=O)OC | 6%[38.3 µM] | -12%[46.1 µM] | ? | 22µM* | ? | -6
COCCOC(=O)c1c(C)oc2ccc(O)c(CN3CCC(C)CC3)c12 | 1%[38.3 µM] | 3%[46.1 µM] | 8% | 4% | -110* | 9
COC(=O)c1ccc(NS(=O)(=O)c2ccc(SC)cc2)cc1 | 21%[38.3 µM] | -30%[46.1 µM] | ? | -17% | -30 | 12
CC(=O)OC(C(=O)NC1CCCCC1)c1ccncc1 (stereo not drawn) | -3% | 2%[46.1 µM] | 10% | -4% | -30 | 1
Cc1ccc(S(=O)(=O)C2(C(=O)N3CCN(C4CCCCC4)CC3)CC2)cc1 | 0% | -7%[46.1 µM] | -2% | -4% | 27 | 2
CN(Cc1cccnc1)Cc1cn(C)nc1-c1cccc(Cl)c1 | 6% | 11% | 3% | . | . | .
Cc1nc(SCc2ccccc2)c([N+](=O)[O-])[nH]1 | -5% | -4% | ? | -11% | -107* | .
CC1CCCC/C1=N\NS(=O)(=O)c1ccc(Br)cc1 (stereo not drawn) | 16%[38.3 µM] | -2%[46.1 µM] | 4.5µM* | 1% | 25 | 3
COc1cccc(/C=C2\C(=O)C(=O)c3ccccc32)c1 | -6%[38.3 µM] | -13%[46.1 µM] | ? | 3.5µM* | ? | -9
Cc1cc(=O)[nH]c(SCCOc2ccc(OC(C)C)cc2)n1 | 55%[38.3 µM] | -31%[46.1 µM] | ? | 18µM* | 36 | 4
CC(=O)N/N=C(\C)c1cccc(NC(=O)c2cccs2)c1 | 3% | -1% | -7% | -4% | 24 | .
COc1ccc2nc(SC)c(C#N)cc2c1 | 11µM* | ? | -4% | . | . | .
CC(C)OC(=O)c1ccc(NC(=O)c2cncc(Br)c2)cc1 | 10% | -3% | 18µM* | . | . | .
SMILES | IMPase Li cell | NPSR antag | ALDH1A1 block | HPGD inh | PNC assembly inh | IMPase cell inh
CC(=O)Nc1ccc(N2C(=O)CC(N3CCSCC3)C2=O)cc1 (stereo not drawn) | 0% | 8% | ? | . | . | .
CC(Sc1ccc(S(=O)(=O)N2CCOCC2)cc1[N+](=O)[O-])C(=O)O (stereo not drawn) | 2% | 14% | ? | -17% | -20 | .
Cc1ccc([N+](=O)[O-])cc1NC(=S)NC(=O)c1cccnc1 | 9% | 9% | -6% | . | . | .
COC(=O)/C(N=Nc1cccc(C(F)(F)F)c1)=C(\C)O | 19%[38.3 µM] | 18%[46.1 µM] | 5% | -15% | 42 | 6
Cc1cc(/C=N/NC(=O)C(=O)NCc2ccccn2)c(C)n1-c1cccc(Br)c1 | 4% | 3% | ? | . | . | .
CCc1ccc(CN(C(=O)c2ccc(OC)cc2)C2CCS(=O)(=O)C2)cc1 (stereo not drawn) | . | . | . | . | . | 3
C/C(N[C@@H]1CSCC1O)=C1/C(=O)CC2[C@@H]1C2(C)C (stereo partly drawn) | -4% | . | 8.9µM* | -3% | . | .
COc1ccc(-c2cc(C(=O)NN)[nH]n2)cc1 | 11% | 20% | 20µM* | -6% | 1 | .
CCn1cc(CNC(=S)Nc2cccc3ccccc23)cn1 | 2% | -3% | 6.3µM* | . | . | .
O=C1C=CC(=O)C(C2=C3C(=O)N(CCc4ccccc4)CC(=O)N3CCC2)=C1 | 27% | 10µM* | 2.2µM* | 1.6µM* | 49 | .
O=C1N/C(=N/Nc2ccccc2)S/C1=C\c1ccccc1 | 22%[38.3 µM] | -20%[46.1 µM] | 5.6µM* | 10µM* | 27 | 3
N=C1S/C(=C\c2ccco2)C(=O)N1c1nccs1 | 2% | 6.3µM* | 10µM* | . | . | .
CCC(=O)NC(=S)Nc1ccc(NC(=O)c2ccco2)cc1 | 7% | -2% | 1% | . | . | .
Cc1ccccc1NC(=O)CSCCN1C(=O)c2ccccc2C1=O | 2% | 13% | ? | ? | 34 | -5
Cc1ccc(-n2ncc3c(NCC4CCCO4)ncnc32)c(C)c1 (stereo not drawn) | 27%[38.3 µM] | 1%[46.1 µM] | -11% | 2.2µM* | 38 | -11
Cc1ccc(NC(=O)C(C)Sc2nnc(-c3cccnc3)n2-c2ccccc2)cc1 (stereo not drawn) | 31%[38.3 µM] | -16%[46.1 µM] | -10% | 14µM* | ? | 4
Cc1ccc(NC(=S)NC(=O)c2ccc(F)cc2)cc1S(=O)(=O)Nc1ccccc1Cl | 4% | -37% | 13µM* | -10% | 0 | .
COc1ccc(NC(=S)NC(=O)c2ccccc2Cl)cc1 | -5% | -3% | 13µM* | . | . | .
O=c1c(O)cc(C2Oc3cc(O)cc(O)c3CC2O)cc2c(C3Oc4cc(O)cc(O)c4CC3O)cc(O)c(O)c12 (stereo not drawn) | -1% | . | -15% | 13µM* | . | .
COc1ccccc1C(=O)NC(=S)Nc1ccc(NC(=O)c2ccco2)cc1 | 13% | 11% | 13µM* | . | . | .
Cc1cnc(CNc2ncnc3ccc(-c4ccccc4C(F)(F)F)cc23)cn1 | -8% | . | -4% | . | . | .
CCN(CC(=O)N1CCCCCC1)S(=O)(=O)c1ccc(Cl)cc1 | 1%[38.3 µM] | -6%[46.1 µM] | -11% | -10% | -1 | 0
CCOC(=O)C1=C(C)NC(=S)N(C(C)=O)C1c1ccccc1 (stereo not drawn) | 0% | -12%[46.1 µM] | 25µM* | -19% | ? | ?
